The panel holds about 79,000 compounds, 15% with a hit somewhere; the sample as a whole holds those more often. Cut-off read from the data, not from the text of the source: active = growth inhibition above about 70%; inactive = the rest. Where a SMILES comes first, the peptide text is derived from it. The star is where a group is joined. Boc = CC(C)(C)OC(=O)*
Columns and labels:
[1] = NCI Yeast Anticancer Drug Screen. Data for the rad50 strain (AID 155);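 note: 0% = growth of vehicle-only cultures of the same strain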; details: S. cerevisiae rad50 strain growth inhibition; at 50.0 µM; active compounds read high
How it was run: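 Genetically altered yeast (DNA repair pathway); compound treatment; growth inhibition vs vehicle ctrl.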

[2] = NCI Yeast Anticancer Drug Screen. Data for the mec2-1 strain (AID 157); details: S. cerevisiae mec2-1 strain, at 50.0 µM, active compounds read high
How it was run: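 Compounds were applied to mec2-1 yeast cells. Their growth was then compared with that of vehicle-treated cultures to give growth inhibition.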

[3] = NCI Yeast Anticancer Drug Screen. Data for the sgs1 mgt1 strain (AID 161);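 note: 0% = growth of cultures given vehicle only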; details: S. cerevisiae sgs1 mgt1 strain, at 50.0 µM, active compounds read high
How it was run: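 Growth of a repair-deficient yeast mutant was monitored after compound treatment and expressed as inhibition relative to vehicle-treated cultures.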

[4] = NCI Yeast Anticancer Drug Screen. Data for the cln2 rad14 strain (AID 165);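 note: 0% = growth equal to vehicle treated cultures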; details: S. cerevisiae cln2 rad14 strain, at 50.0 µM, active compounds read high
How it was run: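 Strain: cln2 rad14 yeast, altered in cell cycle control and DNA damage repair. Read-out: growth inhibition vs vehicle.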

[5] = NCI Yeast Anticancer Drug Screen. Data for the bub3 strain (AID 167); details: S. cerevisiae bub3 mutant strain, at 50.0 µM, active compounds read high
How it was run: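 Yeast carrying a defined mutation is treated with each compound, and growth is compared with that of vehicle-exposed cells to give inhibition.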

[6] = NCI Yeast Anticancer Drug Screen. Data for the mlh1 rad18 strain (AID 175); details: S. cerevisiae mlh1 rad18 strain growth inhibition; at 50.0 µM; active compounds read high
How it was run: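 A repair-deficient yeast strain is exposed to test compound, and growth is scored relative to vehicle-treated controls.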

Measured: growth inhibition

C[N+]1(C)CCC[N+](C)(C)CC1
inactive: [1] -15.9% | [2] -7.75% | [3] 3.9% | [4] 16.2% | [5] 20.9% | [6] 6.4%

COc1cc(C2SCC(=O)N2c2ccc(-n3c(-c4ccccc4)nc4ccccc4c3=O)cc2)ccc1O (stereo unspecified)
inactive: [1] -12.6% | [2] -8.75% | [3] 10.7% | [4] -36.2% | [5] 3.3% | [6] 22%

CC(C)(C)C(=O)CC(=O)C(C)(C)C
inactive: [1] -3.9% | [2] -9.5% | [3] 2.25% | [4] -57.4% | [5] -2.8% | [6] -15.8%

COC(=O)C(Cc1c[nH]c2ccccc12)NC(=O)C(Cc1c[nH]c2ccccc12)NC(=O)C(Cc1c[nH]c2ccccc12)NC(=O)OC(C)(C)C (stereo not drawn) (Boc-Trp-Trp-Trp-OMe; configuration not given here)
inactive: [1] -22.9% | [2] -16.6% | [3] -2.45% | [4] 10% | [5] -3.6% | [6] 1.5%

O=[N+]([O-])c1cccc(N=C2c3ccccc3CN2c2cccc([N+](=O)[O-])c2)c1
inactive: [1] -23.4% | [2] 5.8% | [3] -5.3% | [4] 26.7% | [5] 11.5% | [6] -0.4%

Cc1cc(-c2ccccc2N)nc2ccccc12
inactive: [1] 47.5% | [2] 2.35% | [3] 30.4% | [4] 31.3% | [5] 15.9% | [6] 26.6%

CCCCCCC(O)CCCCCCCCCCCO (stereo unspecified)
inactive: [1] 41.5% | [2] -15.4% | [3] 1.05% | [4] -43% | [5] 10.2% | [6] 15.5%

COC(=O)CC(c1ccc2c(c1)OCO2)N1CCCCC1 (stereo unspecified)
inactive: [1] 7.35% | [2] -12.9% | [3] -11.7% | [4] -22.9% | [5] -1% | [6] 11.2%

CCC(O)(c1ccc(OC)cc1)C(c1ccccc1)c1ccccn1 (stereo unspecified)
inactive: [1] -1.3% | [2] -8.8% | [3] 6.5% | [4] -16.5% | [5] 2.8% | [6] -0.65%

COc1cc(C=Nc2ccc(C(C)C)cc2)cc(OC)c1OC
inactive: [1] 9.25% | [2] 13.3% | [3] 19.1% | [4] 8.35% | [5] -4.65% | [6] 12.7%

CCCCC/C=C/C(CC)(C(=O)OCC)C(=O)OCC
inactive: [1] -5.95% | [2] 20.9% | [3] 13.6% | [4] -60% | [5] 40.9% | [6] 6.1%

CCn1c2ccccc2c2cc(/C=N/N=C/c3ccc4c(c3)c3ccccc3n4CC)ccc21
inactive: [1] -17.8% | [2] 5.15% | [3] -11.6% | [4] -13.7% | [5] -1.8% | [6] -18.9%

O=C(Nc1cc(-c2ccccc2)nn1-c1ccccc1)c1ccc(Cl)cc1
inactive: [1] -16.4% | [2] -19.9% | [3] -17.8% | [4] 15.2% | [5] -29.1% | [6] -9.65%

CC(=O)OCC1OC(n2c(C)c(C(C)=O)c(-c3cccc4ccccc34)c(C#N)c2=S)C(OC(C)=O)C(OC(C)=O)C1OC(C)=O (stereo unspecified)
inactive: [1] 25.1% | [2] 22.4% | [3] 48% | [4] 22.1% | [5] 32.3% | [6] 33.9%

COc1c(NC(=O)CC(C)=O)cccc1NC(=O)CC(C)=O
inactive: [1] -1.2% | [2] 14.4% | [3] -2.05% | [4] 7.95% | [5] -8.25% | [6] -11.3%

Cc1n[nH]c(=O)n1-n1cccc1
inactive: [1] -10.1% | [2] -5.35% | [3] -35.5% | [4] 7.1% | [5] -37.2% | [6] 2.55%

Nc1nc(-c2ccccc2)ns1
inactive: [1] 4.9% | [2] -44.1% | [3] 1.4% | [4] 8.4% | [5] -17.8% | [6] -2.3%

COc1cc(/C=N/n2c(C)cc(C)c(C#N)c2=O)cc(OC)c1OC
inactive: [1] -11.9% | [2] 12.9% | [3] -3.4% | [4] 9.1% | [5] -1.05% | [6] -25.4%

Cc1cccc(CNc2ncnc3[nH]ncc23)c1
inactive: [1] -15% | [2] -30.8% | [3] -24.8% | [4] -12.6% | [5] -36.1% | [6] 3.15%

Nc1cn(Cc2ccccc2)c(=O)n(Cc2ccccc2)c1=O
inactive: [1] -1.85% | [2] -7.85% | [3] -9.5% | [4] -57.5% | [5] 8.95% | [6] -23.6%

Oc1c(Cl)c(Cl)c(O)c2ccccc12
inactive: [1] -3.7% | [2] -0.95% | [3] 7.15% | [4] 44.2% | [5] 8.1% | [6] -52.9%
